# Rows were chosen to be rich in hits. Some 7.5% of all compounds tested hit in one or more screens of this group.
# Vaccinia Venus: inhibitors of vaccinia virus (Venus reporter). Potency, µM (series often up to 36.5 µM), inactives show at the highest dose activity change, negative = inhibition, most hits filed as inhibitors. actives 0.46% (n = 330,000). Vaccinia virus Venus reporter expression, fluorescence; calls by dose curve; tested in A549 cells; note: potency is the fitted concentration of half-maximal effect; nearly all actives have a fitted effect of over 30% in size
# HCMV inh: blocks human cytomegalovirus replication | HFF cells, HCMV-luciferase reporter, 72 h; hits give low values | activity change, negative = inhibition, % at 57.5 µM | actives 4.5% (n = 410,000); in the data active = activity change below about -60%; inconclusive = no clear call, values can overlap the other calls; inactive = above about -39%
#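 HFF cells seeded 16 h at 37C, treated with compounds, infected with luciferase-reporter HCMV at MOI 1 PFU/cell; luciferase read at 72 h post infection, normalized to buffer-only and Salinomycin controls.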
# HCV inh: HCV inhibition; AID 651820; Potency, µM (series often up to 41.8 µM), for the others: top-dose activity change, negative = inhibition, usual class: inhibitors; actives 3.4% (n = 340,000); Huh7.5.1 HCVcc-Cre infection, luciferase reporter, 44 h; note: potency is the fitted concentration of half-maximal effect
#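 Whole-lifecycle infectious HCVcc-Cre system; cells 1,000/well, compound then virus (~0.5 moi) added 4 h after plating, 44 h culture. Luciferase read 15 sec following 15 min substrate incubation, room temp.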
# VACV mCherry inh: inhibitors of vaccinia virus infection (mCherry reporter signal) | Potency, µM (highest dose often 36.5 µM), for inactives: at the top dose activity change, negative = inhibition, most hits filed as inhibitors | Vaccinia virus mCherry reporter infection, fluorescence | AID 720579 | actives 0.63% (n = 310,000); calls by dose curve; tested in A549 cells; note: potency is the fitted concentration of half-maximal effect; nearly all actives have a fitted effect of over 35% in size
# FMDV antiviral: foot and mouth disease virus antiviral activity. AID 1159524. FMDV antiviral cell-based qHTS. Potency, µM (top dose mostly 57.9 µM), without a hit: at the top dose activity change, negative = inhibition, actives largely listed as inhibitors. actives 1.2% (n = 410,000); calls by dose curve; tested in HEK293T cells; note: read-out not given here; potency is the fitted concentration of half-maximal effect; nearly all actives have a fitted effect of over 45% in size
# FBPA Giardia inh: Giardia lamblia aldolase inhibition. purified Giardia FBPA. actives 0.71% (n = 290,000). AID 2451. A8B2U2. Potency, µM (doses to about 59.6 µM), for inactives: top-dose activity, negative = inhibition, hits mostly inhibitors; note: potency is the fitted concentration of half-maximal effect; nearly all actives have a fitted effect of over 55% in size
# Target sequence (A8B2U2 whole entry, looked up): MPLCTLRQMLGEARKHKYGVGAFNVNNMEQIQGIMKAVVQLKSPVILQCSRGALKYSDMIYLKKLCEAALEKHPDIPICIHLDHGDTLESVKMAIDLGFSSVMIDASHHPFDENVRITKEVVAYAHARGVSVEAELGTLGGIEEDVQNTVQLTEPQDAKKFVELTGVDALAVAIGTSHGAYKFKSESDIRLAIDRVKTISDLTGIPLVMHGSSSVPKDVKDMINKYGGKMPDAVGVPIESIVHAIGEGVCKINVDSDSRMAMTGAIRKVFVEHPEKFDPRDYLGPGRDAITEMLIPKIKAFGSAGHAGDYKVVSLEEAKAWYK
#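 Giardia FBPA (40 nM reagent) was preincubated 10 min at RT with compound (up to 57.5 uM final), then substrate plus GAPDH/TPI/NAD/arsenate coupling system with diaphorase/resazurin was added; resorufin fluorescence (525/598 nm) was read after 20 min.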
# Active calls of the source: *; i = inactive; ? = inconclusive; / = not tested or not shown; ! = a repeat was not active; [ ] = remark or other dose. Unless noted, calls come from the whole dose curve; as a rule, active = well fitted curve in the direction sought with a large enough effect; inconclusive = small, poorly fitted or top-dose-only effect, or another doubt; inactive = no such curve, though single readings can be large; an effect the other way counts as inactive or inconclusive. % is set by controls: 0 for no effect and ±100 for the full control effect.
SMILES,Vaccinia Venus,HCMV inh,HCV inh,VACV mCherry inh,FMDV antiviral,FBPA Giardia inh
Nc1ccc(S(=O)(=O)O)cn1,-4.0%,-69.2*!,?,-13.4%,-24.3%,2.6%
O=C(CSCc1nc2ccccc2[nH]1)N1CCN(c2ccc(F)cc2)CC1,?,-33.4,12.6µM*,-22.4%,35.5µM*,-34.6%
Cc1cnn(-c2nc(-c3ccccc3)cc(-c3ccccc3)n2)c1,-18.9%,?,7.94µM*,-11.5%,6.1%,-0.7%
O=C(NCc1ccc2c(c1)CCN2C(=O)c1ccccc1)Nc1cccc(C(F)(F)F)c1,?,-97.4*,/,?,?,/
Cc1[nH]c2ccccc2c1C1=CCNCC1,/,-25.8,11.2µM*,/,-1.7%,?
CC(C)Cn1c(CCNC(=O)c2ccco2)nc2ccccc21,/,26.5,?,/,6.3%,/
COc1ccc(C2CC(=O)c3c(O)cc(O)cc3O2)cc1O (stereo not drawn),-4.7%,0.0,-0.8%,13.7%,54.3%,7.6%
CCN(CC)S(=O)(=O)c1ccc(/C=C/C(=O)Nc2ccc(Br)cc2F)cc1,-27.6%,-73.0*,2µM*,-12.8%,5.01µM*,-2.4%
Oc1c(CN2CCCCC2)cc(Br)c2cccnc12,/,-102.1*,?,/,?,?
Cc1cc(-c2ccc([N+](=O)[O-])cc2)nc2ccccc12,-7.8%,45.6,-7.3%,-13.8%,26.0%,-12.7%
CC1CCC(C(=O)c2c(O)c3ccccc3oc2=O)CC1 (stereo not drawn),/,-100.2*,?,/,-7.9%,24.6%
COc1ccc(CN2CCOc3ccc(C(O)c4cccnc4)cc3C2)cc1O (stereo not drawn),-6.6%,/,/,-12.7%,-19.2%,/
COc1ccc(C(=O)/C=C/NCc2ccc(C)cc2)cc1,-22.4%,-60.5*,-27.9%,-2.5%,12.5%,/
Nc1ncc(-c2ccccc2)c(-c2ccc(O)cc2O)n1,-16.5%,-61.4*,?,?,?,12.7%
CCn1cc(C(=O)NCCCOC(C)C)c(=O)c2cc(S(=O)(=O)N3CCc4ccccc4C3)ccc21,-22.4%,-26.6,/,-5.6%,1.5%,/
CC(C)N(C(=O)CSc1nc(Cc2ccccc2)nc2ccccc12)C(C)C,/,-38.3,?,/,-23.7%,13.9%
O=C(CSc1ncn[nH]1)Nc1ccc([N+](=O)[O-])cc1Br,-27.9%,-64.6*,-22.4%,-3.5%,-3.2%,2.1%
O=C(CN1C(=O)c2ccccc2S1(=O)=O)c1ccc(OC(F)F)cc1,1.6%,/,7.0%,-9.0%,?,-4.1%
Cc1ccccc1NC(=O)c1ccc(-c2ccc(Cl)cc2Cl)o1,?,-10.6,12.6µM*,/,6.4%,0.7%
COc1cccc(CNC(=O)CNC(=S)N(Cc2ccccc2)Cc2ccccc2F)c1,-7.2%,-66.3*,-17.7%,-6.8%,-18.3%,-7.6%
Cc1cc(C)n(-c2nc3cc(Cl)ccc3nc2Nc2ccc(C)c(F)c2)n1,-5.4%,1.5,/,-3.8%,-16.0%,/
NC(=O)CC(NC(=O)Cc1cccc2ccccc12)c1ccc(NCCc2ccc(F)cc2)c([N+](=O)[O-])c1 (stereo not drawn),?,-67.5*,6.0%,-29.0%,-5.1%,1.8%
CCCn1c2ccccc2c2cnn(CC(=O)NCCCN3CCCCC3)c(=O)c21,-3.3%,-23.8,-10.4%,-2.6%,?,/
CC(Nc1ncnc2sccc12)c1ccccc1 (stereo not drawn),-11.6%,-85.5*,2µM*,-21.3%,?,-7.6%
CC(=O)c1cccc(NC(=O)c2sc(-n3nc(C)c(Cc4ccccc4)c3C)nc2C)c1,-21.0%,-61.3*,/,-19.9%,?,/
SMILES,Vaccinia Venus,HCMV inh,HCV inh,VACV mCherry inh,FMDV antiviral,FBPA Giardia inh
CCOc1ccc(-c2nc(CSCC(=O)NCc3ccco3)c(C)o2)cc1,-28.5%,?,?,/,-9.3%,-4.8%
CCOc1ccc(CCNC(=O)c2[nH]c3cc(OC)ccc3c2Sc2ccccc2)cc1OCC,-17.2%,-8.3,/,-7.0%,-23.2%,/
C[C@H](O)[C@@H]1C(=O)N2CCc3ccc(-c4ccccc4)cc3[C@@H]2C[C@@H]1N(C)C(=O)Nc1cc(Cl)cc(Cl)c1,-20.3%,24.5,11.2µM*,-13.7%,-25.0%,/
COc1ccc(OCc2cc(C(=O)N(C)Cc3cnccn3)no2)c(Cl)c1,-12.1%,?,/,i,29.3%,-1.9%
CCN(CC)c1ccc2cc(NC(=O)CCC(=O)O)c(=O)oc2c1,-7.7%,-66.4*,3.6%,-8.5%,/,-4.1%
O=C1/C(=C\c2ccccc2)SC(=S)N1CCC(=O)N1CCCCC1CCO (stereo not drawn),/,-86.2*,21.8%,/,-0.5%,5.4%
CCCCCCNc1ccc(/C=C/c2ccnc3ccccc23)cc1,-9.8%,/,/,-22.9%,/,/
COc1ccccc1CNCC(=O)Nc1cc(S(=O)(=O)N2CCOCC2)ccc1Cl,-22.1%,-21.0,?,-9.4%,25.1µM*,/
OC(c1cccc(Cl)c1)c1ncc(-c2cccc3ccccc23)[nH]1 (stereo not drawn),-4.8%,29.0,/,-7.9%,29.0%,/
Clc1ccc(OCc2nn[nH]n2)cc1,/,-21.6,-2.4%,/,7.0%,?
O=C1NC(=S)SC1=Cc1ccccc1Cl,-6.7%,22.6,8.8%,-9.8%,-13.6%,/
O=c1c2ccccc2nc2n1C(CSCc1ccc(Cl)cc1Cl)CS2 (stereo not drawn),-21.5%,-31.4,-4.3%,/,17.8µM*,-21.6%
COc1ccc(-c2n[nH]c3c2C(c2ccc(O)cc2)N(c2ccc(Br)cc2)C3=O)cc1 (stereo not drawn),-2.4%[7.34 µM],-21.3,/,-1.3%[7.34 µM],31.6µM*,/
CN(C)CC(C)(C)CNC(=O)c1cnn(-c2nccc(-c3ccc4c(c3)OCO4)n2)c1-c1ccco1,4.0%,/,/,-8.3%,-3.8%,/
Cc1cc(C)nc(N/N=C/c2sccc2C)n1,-11.6%,-80.2*,-25.4%,-11.9%,62.1%,-17.4%
O=C(CCS(=O)(=O)c1ccc(Br)cc1)Nc1cc(F)ccc1F,?,7.0,6.7%,11.2µM*,-6.2%,-1.2%
OC(COc1ccc(Cl)cc1)CN1CCN(c2cccc(Cl)c2)CC1 (stereo not drawn),-21.1%,-7.5,-13.5%,-15.7%,-15.6%,-0.6%
Cc1ccc(CC2C(=O)N(c3cc(C)ccc3C)C(=O)C2C)cc1 (stereo not drawn),/,-2.2,-5.1%,/,-25.8%,-1.5%
COCCCNCCCCOc1ccc(Br)cc1Cl,-16.1%,?,10µM*,-3.1%,-23.0%,-24.8%
CCC(C)n1c(SCc2ccc(F)cc2Cl)nc2ccsc2c1=O (stereo not drawn),-6.7%,-19.4,/,-7.9%,?,/
CC(C)CNC(=O)C1(C)CCCN1Cc1ccc(S(C)(=O)=O)cc1 (stereo not drawn),-4.1%,-101.6*,/,5.3%,-12.5%,/
O=C(NC(=O)c1csnn1)Nc1ccccc1Cl,/,-83.3*,8.4%,/,22.2%,/
CC(=O)c1c(C)[nH]c(C(=O)CSc2nnc(-c3cccs3)n2Cc2ccccc2)c1C,/,-13.1,2.82µM*,/,-27.7%,-3.5%
O=C(NC1CCCCC1)c1nccnc1-c1ccc(C(F)(F)F)cc1,/,33.3,/,/,/,/
